We go through 7 molecules from PubChem BioAssay.

Experiment [1] in a line: stimulators of insulin release from INS-1E, primary screen, cell-based, 5 mM glucose, NPC library (AID 1117329;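 active means compound raises insulin release from rat beta cells at 5 mM glucose, no numeric limit stated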). The conditions noted are these: rat INS-1E insulin secretion, at 10 µM, stronger effect = higher value.
Experiment [2] is described as follows: growth inhibition of GSK3B-pretreated HCT116 cells – cell-based, CellTiter-Glo, 0.2 to 20 µM (AID 1117336;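 active means compounds lowering colon cancer cell viability after pretreatment blocking the GSK3B kinase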). The conditions noted are these: HCT116 viability after GSK3B inhibitor, at 20 µM, stronger effect = higher value.
Experiment [3] is described as follows: inhibition of endothelial tube formation, primary screen, imaging, VEGF stimulated, CD31 staining, tube area, NPC library (AID 1117340;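 active means compound that reduces growth-factor-driven endothelial tube area in a mixed cell culture, no cutoff stated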). The conditions noted are these: VEGF-stimulated ADSC/ECFC co-culture, at 10 µM, stronger effect = higher value.
Experiment [4] is described as follows: glucagon-like peptide 1 release enhancers, primary assay, NCI-H716 cell line, NPC library (AID 1117341;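 active means compound raises GLP1 secretion from the human gut endocrine cells, with no numeric limit stated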). The conditions noted are these: NCI-H716 cells, at 10 µM, stronger effect = higher value.
Experiment [5] in a line: HCT116 colon cancer cell growth inhibition, primary screen, CellTiter-Glo luminescence, NPC library (AID 1117342;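 active means compounds that lower survival of HCT116 colon cancer cells in the luminescence readout, no numeric limit stated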). The conditions noted are these: at 20 µM (top of the series).
Experiment [6] is described as follows: CellTiter-Glo luminescent readout of SW480 viability loss, NPC library primary (AID 1117343;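 active means compounds that lower viability of the colon cancer cells in the luminescence readout, with no numeric limit stated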). Conditions: CellTiter-Glo luminescence; at 20 µM (top of the series). A general note: Cellular ATP, detected with luciferase, serves as a proxy for viable cell number.
Experiment [7] can be described thus: decreased DLD-1 cellular survival, CellTiter-Glo luminescent readout, NPC compound collection, primary HTS (AID 1117346;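 active means compounds that lower survival of DLD-1 colon cancer cells in the luminescence readout, no cutoff given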). Conditions: DLD-1 viability, CellTiter-Glo luminescence; at 20 µM (top of the series).
In experiment [8] the target is 6-phosphogluconate dehydrogenase, decarboxylating (Homo sapiens) (UniProt P52209). Put plainly: 6PGD enzyme inhibitors, primary screen, biochemical, human, recombinant enzyme, NADPH absorbance (AID 1159550). Conditions: recombinant 6PGD, NADPH absorbance 341 nm; at 10 µM; stronger effect = higher value.
Chain of 6-phosphogluconate dehydrogenase, decarboxylating (Homo sapiens) (P52209 whole entry, looked up): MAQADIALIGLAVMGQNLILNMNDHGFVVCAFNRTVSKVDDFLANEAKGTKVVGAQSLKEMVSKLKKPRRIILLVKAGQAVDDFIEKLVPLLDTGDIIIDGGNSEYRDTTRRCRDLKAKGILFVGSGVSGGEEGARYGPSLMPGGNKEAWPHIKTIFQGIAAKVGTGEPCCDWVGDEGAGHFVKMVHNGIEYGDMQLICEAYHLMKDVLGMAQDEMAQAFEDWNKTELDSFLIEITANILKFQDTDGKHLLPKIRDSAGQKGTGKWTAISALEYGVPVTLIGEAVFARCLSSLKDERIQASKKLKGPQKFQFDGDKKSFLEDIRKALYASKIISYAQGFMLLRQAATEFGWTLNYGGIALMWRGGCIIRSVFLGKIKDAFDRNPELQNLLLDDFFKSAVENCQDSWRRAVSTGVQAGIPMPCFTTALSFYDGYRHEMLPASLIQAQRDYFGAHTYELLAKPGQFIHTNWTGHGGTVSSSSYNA
Experiment [9] is described as follows: differential killing of epithelial or mesenchymal cells, primary screen, imaging, PC-3E GFP, TEM4-18 mCherry, co-culture (AID 1345086;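 active means compounds killing one labelled cell type while sparing the other, by normalised counts and ratio limits, not self-fluorescent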;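 on all read-outs here: cells exposed to compound for 72 h before imaging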;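 on red/green cell ratio (normalised): normalised mesenchymal count divided by normalised epithelial count so high means epithelial killing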). The conditions noted are these: imaging cell counts, at 1 µM; for red/green cell ratio (normalised): actives lie on both sides, counts scaled to control wells, 1 = unselective.
[10] abbreviates: measured here: epithelial PC-3E GFP cell survival.
Where [11] appears, read: measured here: mesenchymal TEM4-18 mCherry cell survival.

SMILES strings stand for the structures. The source made the active and inactive calls.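 How the source made its calls, unless noted: active means at least 20% inhibition of 6-phosphogluconate dehydrogenase activity; inactive means the rest.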

As a reminder, the inhibition is the drop in the measured response relative to a control, in per cent.

As to `CCCCCN(CCCCC)C(=O)C(CCC(=O)O)NC(=O)c1ccc(Cl)c(Cl)c1` (centres undefined), the insulin secretion stimulation in [1] is 2.8% (inactive). The viability decrease in [2] is -12.2% (inactive). Further, the tube area decrease in experiment [3] is 4.7% (inactive). Moreover, the GLP1 secretion stimulation in experiment [4] is 6.6% (inactive). Besides, in experiment [5], the inhibition of viability is 4.6% (inactive). The results for the viability decrease (inhibition) in [6] and in [7] were 40.9% (inactive) and 38.9% (inactive), respectively. Further, the inhibition in experiment [8] is 2.64% (inactive). Further, the red/green cell ratio (normalised) in experiment [9] was 0.82 (inactive). The normalised cell number in [9] (setting [10]) is 1.1; in experiment [9] (setting [11]), 0.9.
Take `CCOc1ccc(Cc2nccc3cc(OCC)c(OCC)cc23)cc1OCC`: the insulin secretion stimulation in experiment [1] is 1.2% (inactive). Moreover, the viability decrease in [2] was -83% (inactive). Moreover, the tube area decrease in experiment [3] was 39.2% (inactive). Further, in experiment [4], the GLP1 secretion stimulation is 4.1% (inactive). The inhibition of viability in [5] is 69.1% (active). The viability decrease (inhibition) was 97.9% (active) in experiment [6] and 62.3% (active) in experiment [7]. Also, the inhibition in [8] was -5.46% (inactive). Moreover, the red/green cell ratio (normalised) in experiment [9] is 0.88 (inactive). In addition, the normalised cell number is 1 in experiment [9] (setting [10]) and 0.88 in [9] (setting [11]).
Regarding `O=C(O)c1ccccc1Nc1cccc(C(F)(F)F)c1`, the insulin secretion stimulation in experiment [1] is 0.1% (inactive). Besides, in experiment [2], the viability decrease is 91.3% (active). Also, the tube area decrease in experiment [3] is 47.5% (active). In experiment [4], the GLP1 secretion stimulation was 9.5% (inactive). Besides, in [5], the inhibition of viability is 66.3% (active). The viability decrease (inhibition) was 70.1% (active) in [6] and 78.8% (active) in experiment [7]. Further, the inhibition in experiment [8] was 2.7% (inactive). In [9], the red/green cell ratio (normalised) is 0.85 (inactive). For the same molecule, the normalised cell number in experiment [9] (setting [10]) amounted to 1.18; in experiment [9] (setting [11]), 1.
`O=C(O)CCNC(=O)c1ccccc1`: the insulin secretion stimulation in [1] is -1% (inactive). The viability decrease in experiment [2] is 6.3% (inactive). The tube area decrease in experiment [3] was -2% (inactive). Also, the GLP1 secretion stimulation in experiment [4] was -0.3% (inactive). Also, the inhibition of viability in experiment [5] is -7.2% (inactive). In addition, the viability decrease (inhibition) in [6] was -1.3% (inactive); in [7], 6.4% (inactive). Besides, in [8], the inhibition was 2.23% (inactive). The red/green cell ratio (normalised) in [9] was 0.71 (inactive). In addition, the normalised cell number was found to be 1.22 in experiment [9] (setting [10]) and 0.87 in experiment [9] (setting [11]).
As to `NS(=O)(=O)c1cc2c(cc1Cl)NC(CSCc1ccccc1)=NS2(=O)=O`, in experiment [1], the insulin secretion stimulation was 0% (inactive). Also, the viability decrease in experiment [2] was -14.2% (inactive). Besides, the tube area decrease in experiment [3] is 5% (inactive). Besides, the GLP1 secretion stimulation in experiment [4] is 0.4% (inactive). In addition, in experiment [5], the inhibition of viability was -3.3% (inactive). The viability decrease (inhibition) was 0.9% (inactive) in experiment [6] and -17.1% (inactive) in experiment [7]. Further, in experiment [8], the inhibition is -3.14% (inactive). In addition, in [9], the red/green cell ratio (normalised) is 1.25 (inactive). Moreover, the normalised cell number was 1.02 in experiment [9] (setting [10]) and 1.28 in [9] (setting [11]).
With `C[C@]12CCC(=O)C=C1C=C[C@@H]1[C@@H]2CC[C@@]2(C)[C@H]1CC[C@@]21CCC(=O)O1`, in experiment [1], the insulin secretion stimulation was -2.6% (inactive). Also, the viability decrease in [2] is 22.8% (inactive). The tube area decrease in [3] is 9% (inactive). In addition, in experiment [4], the GLP1 secretion stimulation is 3.3% (inactive). Moreover, the inhibition of viability in experiment [5] was 33.6% (inactive). In addition, the results for the viability decrease (inhibition) in experiment [6] and in experiment [7] were 60.5% (active) and 11.5% (inactive), respectively. Further, the inhibition in experiment [8] is -1.14% (inactive).
Consider `Cc1ccccc1OCC(O)CO` (centres undefined), for which the insulin secretion stimulation in [1] is -1.2% (inactive). Further, the viability decrease in [2] was -10.2% (inactive). Besides, the tube area decrease in experiment [3] is -4.1% (inactive). Further, in experiment [4], the GLP1 secretion stimulation was -0.8% (inactive). In experiment [5], the inhibition of viability is -20.4% (inactive). The viability decrease (inhibition) in experiment [6] was 0.7% (inactive); in experiment [7] it was -25.4% (inactive). In addition, in experiment [8], the inhibition was 7.3% (inactive). Moreover, in [9], the red/green cell ratio (normalised) is 1.04 (inactive). In addition, the normalised cell number in experiment [9] (setting [10]) was found to be 1.05; in experiment [9] (setting [11]) it was 1.1.
